SMILES strings stand for the structures. About 83,000 compounds went through this panel and 20% of them were active in at least one assay; those are over-represented in the sample as a whole.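 For each line, cells grew in 96-well plates with the test compound present at a single concentration for 48 hours.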 Unmarked numbers belong to inactive results. Activity calls are given as the source filed them. The calls were made as follows: active = growth percent below 10; inactive = the rest.

The first assay deals with A498 renal. The experiment in a line: NCI-60 one-dose screen, 48 h (100 = growth as untreated, 0 = no growth, -100 = all killed). The conditions noted are these: 10 µM unless noted.
As for `COc1cnc2c(c1)C(=O)c1c-2n(CCCN2CCNCC2)c(=O)c2cc(Cl)ccc12`, the growth is 13.6%.

On to `c1coc(CNc2c3ccccc3nc3ccccc23)c1`, for which the growth was 20.1%.

On to `Cn1cnc([N+](=O)[O-])c1S(=O)(=O)Oc1ccccc1`, for which the growth is 108%.

Consider `O=c1c2cc(Br)cc(Br)c2nc(-c2ccc(Cl)cc2)n1/N=C\c1ccccc1F`, for which the growth was 85.6%.

Take `CC1=CC(=O)OC1C/C=C(\C)CCC1[C@@]2(C)CCC[C@@](C)(C(=O)O)C2CC[C@@]1(C)O` (stereo partly specified): the growth was 52.7%.

With `Cn1cnc([N+](=O)[O-])c1S(=O)(=O)Oc1cccc2ccccc12`, the growth was 97.6%.

Take `COc1ccccc1CNCCCN1C(=O)c2ccc3c4c(ccc(c24)C1=O)C(=O)N(CCCOCCCCOCCCN)C3=O`: the growth is -16.1% (active).

Take `COc1cc(NCC(O)CN(CC(C)C)CC(C)C)c2ncccc2c1` (stereo unspecified): the growth was 70%.

Take `CC(C)(CCc1ccccn1)C(=O)CCCc1ccccn1`: the growth was 96.3%.

On to `COc1cccc(-c2nc3sccn3c2-c2ccnc(NCCN3CCCN(C)S3(=O)=O)n2)c1`, for which the growth is 98.1%.

Consider `Cc1ccc(NC(=O)c2sc3nc4c(cc3c2N)C(=O)CCC4)cc1Cl`, for which the growth was 97.9%.

On to `COc1ccc(NC(=O)c2sc3c(=O)[nH]c(C(F)(F)F)nc3c2C)cc1`, for which the growth is 108%.

For the molecule `CCC1=CC2CN(C1)Cc1c([nH]c3ccccc13)[C@@](C(=O)OC)(c1cc3c(cc1OC)N(C)[C@H]1[C@@](O)(C(=O)OC)[C@H](OC(C)=O)[C@]4(CC)C=CCN5CC[C@]31[C@@H]54)C2` (stereo partly specified), the growth is -14.6% (active).

For `CN1C2CCC1/C(=C\c1ccc(Cl)cc1)C(=O)/C2=C/c1ccc(Cl)cc1`, the growth is 78.5%.

Take `CC(C)[C@@]12C[C@@H](OC(=O)[C@H]3CO3)[C@@](C)(O1)[C@@H]1CC[C@@H](C)[C@H]1[C@@H]2OC(=O)/C=C/c1ccccc1`: the growth was -61.1% (active).

Turning to `OCCN(CCO)c1ccc2ccccc2c1`, the growth is 110%.

Consider `O=C(NCCN1CCCC1)n1cc(-c2ccncc2)c(-c2cc(O)cc(Cl)c2)n1`, for which the growth is 103%.

As to `CC1=C(/C=C/C(C)=C/C=C(C(=O)O)\C(C)=C\C(=O)O)C(C)(C)CCC1`, the growth is 91.2%.

Turning to `O=C1/C=C/[C@@H](O)[C@@H]2C[C@@H](O)C[C@H]2/C=C/CCC[C@H]([C@@H](O)CO)O1`, the growth was 64%.

In the case of `O=C1C(Cl)=C(Nc2cccc3ccccc23)C(=O)c2ccccc21`, the growth was 77.5%.

For the molecule `Cc1ccc2c(C)c3c(ccc4ccccc43)c[n+]2c1`, the growth was 89.7%.

As for `Nc1c(C(=O)C[C@@H](N)CO)ccc2c1C(=O)CCO2`, the growth was -37.5% (active).

Regarding `COc1ccc2c(c1)sc1nc(-c3ccccc3)c(-c3cccc4ccccc34)n12`, the growth is 0.895% (active).

Regarding `CCOc1cc(/C=N\NC(=O)C[N+](C)(C)C)ccc1O`, the growth is 115%.

In the case of `C=C1C(=O)O[C@H]2[C@H]1CC/C(COC(=O)NCc1cn(C)c3ccccc13)=C\CC[C@@]1(C)O[C@@H]21`, the growth is 63.4%.

As to `CCCCCCCC/C=C/CCCCCCCC1=NC(C)(C)CN1C(C)C`, the growth was 65.7%.

Turning to `Clc1ccc(-c2nc(-c3cccs3)no2)cc1`, the growth is 108%.

Consider `C=CCOC(=O)C1=C(C)NC2=C(C(=O)CC(C)(C)C2)C1c1ccc(OC)cc1` (stereo unspecified), for which the growth is 85.5%.

Consider `COc1ccc(/C=C(\C#N)c2cc(OC)c(OC)c(OC)c2)cc1`, for which the growth is 7.06% (active).

On to `CCOC(=O)C#Cc1c(C(=O)OCC)nnn1[C@@H]1O[C@H](COC(C)=O)[C@@H](OC(C)=O)[C@H]1OC(C)=O`, for which the growth is 102%.

With `CCOC(=O)c1ccc(NC(=O)CSC(N)=O)cc1`, the growth is 111%.

As to `COc1cc(-c2nc(-c3ccc(-c4nc5ccc(F)cc5[nH]4)cc3)no2)cc(OC)c1OC`, the growth is 71.2%.

Turning to `Nc1ccc(C2=NNC(=O)Cc3cc4c(cc32)OCCO4)cc1Cl`, the growth was 56.3%.

As for `COc1cc(/C=C2\CN(C(=O)OC(C)(C)C)C/C(=C\c3ccc(O)c(OC)c3)C2=O)ccc1O`, the growth is 104%.

Turning to `CCN1C(=O)N(CC)C2C1N=C(SC)N2/N=C/C=C/c1ccccc1OC` (stereo unspecified), the growth was 15.1%.

Regarding `N#CCCn1cnc2c(N)ncnc21`, the growth was 112%.

Regarding `COc1ccc(C2c3cccn3-c3ccccc3N2C(C)=O)cc1` (stereo unspecified), the growth is 86%.

With `COc1ccccc1/C=C/C(=O)CCC(=O)O`, the growth was 130%.

The subject of the next assay is CCRF-CEM leukemia. The assay is described as above. The conditions noted are these: 10 µM unless noted.
`COc1cnc2c(c1)C(=O)c1c-2n(CCCN2CCNCC2)c(=O)c2cc(Cl)ccc12`: the growth was -69.4% (active).

For the molecule `c1coc(CNc2c3ccccc3nc3ccccc23)c1`, the growth is 57.2%.

For the molecule `Cn1cnc([N+](=O)[O-])c1S(=O)(=O)Oc1ccccc1`, the growth is 6.29% (active).

With `O=c1c2cc(Br)cc(Br)c2nc(-c2ccc(Cl)cc2)n1/N=C\c1ccccc1F`, the growth was 71.7%.

Regarding `CC1=CC(=O)OC1C/C=C(\C)CCC1[C@@]2(C)CCC[C@@](C)(C(=O)O)C2CC[C@@]1(C)O` (stereo partly specified), the growth is 70.2%.

Turning to `Cn1cnc([N+](=O)[O-])c1S(=O)(=O)Oc1cccc2ccccc12`, the growth was -1.53% (active).

As for `COc1ccccc1CNCCCN1C(=O)c2ccc3c4c(ccc(c24)C1=O)C(=O)N(CCCOCCCCOCCCN)C3=O`, the growth was 2.11% (active).

As to `COc1cc(NCC(O)CN(CC(C)C)CC(C)C)c2ncccc2c1` (stereo unspecified), the growth is 57.8%.

Take `CC(C)(CCc1ccccn1)C(=O)CCCc1ccccn1`: the growth is 84.8%.

Turning to `COc1cccc(-c2nc3sccn3c2-c2ccnc(NCCN3CCCN(C)S3(=O)=O)n2)c1`, the growth is 63.3%.

As to `Cc1ccc(NC(=O)c2sc3nc4c(cc3c2N)C(=O)CCC4)cc1Cl`, the growth is 104%.

Regarding `COc1ccc(NC(=O)c2sc3c(=O)[nH]c(C(F)(F)F)nc3c2C)cc1`, the growth is 90%.

Consider `CCC1=CC2CN(C1)Cc1c([nH]c3ccccc13)[C@@](C(=O)OC)(c1cc3c(cc1OC)N(C)[C@H]1[C@@](O)(C(=O)OC)[C@H](OC(C)=O)[C@]4(CC)C=CCN5CC[C@]31[C@@H]54)C2` (stereo partly specified), for which the growth was 19.1%.

In the case of `CN1C2CCC1/C(=C\c1ccc(Cl)cc1)C(=O)/C2=C/c1ccc(Cl)cc1`, the growth is 24.4%.

In the case of `CC(C)[C@@]12C[C@@H](OC(=O)[C@H]3CO3)[C@@](C)(O1)[C@@H]1CC[C@@H](C)[C@H]1[C@@H]2OC(=O)/C=C/c1ccccc1`, the growth is 81.9%.

`OCCN(CCO)c1ccc2ccccc2c1`: the growth is 109%.

With `O=C(NCCN1CCCC1)n1cc(-c2ccncc2)c(-c2cc(O)cc(Cl)c2)n1`, the growth is 85.7%.

In the case of `CC1=C(/C=C/C(C)=C/C=C(C(=O)O)\C(C)=C\C(=O)O)C(C)(C)CCC1`, the growth is 93.3%.

With `O=C1/C=C/[C@@H](O)[C@@H]2C[C@@H](O)C[C@H]2/C=C/CCC[C@H]([C@@H](O)CO)O1`, the growth is 101%.

Take `O=C1C(Cl)=C(Nc2cccc3ccccc23)C(=O)c2ccccc21`: the growth was 65.4%.

For `Cc1ccc2c(C)c3c(ccc4ccccc43)c[n+]2c1`, the growth was 57.1%.

`Nc1c(C(=O)C[C@@H](N)CO)ccc2c1C(=O)CCO2`: the growth was 20.6%.

As for `COc1ccc2c(c1)sc1nc(-c3ccccc3)c(-c3cccc4ccccc34)n12`, the growth was 22.3%.

For `CCOc1cc(/C=N\NC(=O)C[N+](C)(C)C)ccc1O`, the growth was 98.5%.

Turning to `C=C1C(=O)O[C@H]2[C@H]1CC/C(COC(=O)NCc1cn(C)c3ccccc13)=C\CC[C@@]1(C)O[C@@H]21`, the growth is -13.3% (active).

Regarding `CCCCCCCC/C=C/CCCCCCCC1=NC(C)(C)CN1C(C)C`, the growth is -43.4% (active).

On to `Clc1ccc(-c2nc(-c3cccs3)no2)cc1`, for which the growth is 91.9%.

Turning to `C=CCOC(=O)C1=C(C)NC2=C(C(=O)CC(C)(C)C2)C1c1ccc(OC)cc1` (stereo unspecified), the growth is 97.4%.

Take `COc1ccc(/C=C(\C#N)c2cc(OC)c(OC)c(OC)c2)cc1`: the growth was 14.9%.

Take `CCOC(=O)C#Cc1c(C(=O)OCC)nnn1[C@@H]1O[C@H](COC(C)=O)[C@@H](OC(C)=O)[C@H]1OC(C)=O`: the growth is 48.3%.

For the molecule `CCOC(=O)c1ccc(NC(=O)CSC(N)=O)cc1`, the growth was 103%.

Take `COc1cc(-c2nc(-c3ccc(-c4nc5ccc(F)cc5[nH]4)cc3)no2)cc(OC)c1OC`: the growth is 8.61% (active).

For `Nc1ccc(C2=NNC(=O)Cc3cc4c(cc32)OCCO4)cc1Cl`, the growth is 42.5%.

For `COc1cc(/C=C2\CN(C(=O)OC(C)(C)C)C/C(=C\c3ccc(O)c(OC)c3)C2=O)ccc1O`, the growth was 101%.

Regarding `CCN1C(=O)N(CC)C2C1N=C(SC)N2/N=C/C=C/c1ccccc1OC` (stereo unspecified), the growth was 12.5%.

In the case of `N#CCCn1cnc2c(N)ncnc21`, the growth is 96.7%.

As for `COc1ccc(C2c3cccn3-c3ccccc3N2C(C)=O)cc1` (stereo unspecified), the growth was 88.3%.

As to `COc1ccccc1/C=C/C(=O)CCC(=O)O`, the growth is 96.3%.
